{"source": "PubChem BioAssay AID1942", "about": "(Johns Hopkins Ion Channel Center, 2009)", "note": "In all, about 2,400 compounds went through this assay and about 580 (24%) were called active. Only a sample is shown. Unmarked numbers belong to inactive results.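 Rule for the calls: active = activity change at or above the mean plus 3 SD of buffer wells without dofetilide, per plate; inactive = the rest.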", "data": [{"target": "Potassium voltage-gated channel subfamily KQT member 2 (Rattus norvegicus) (UniProt O88943)", "sequence (O88943 whole entry, looked up)": "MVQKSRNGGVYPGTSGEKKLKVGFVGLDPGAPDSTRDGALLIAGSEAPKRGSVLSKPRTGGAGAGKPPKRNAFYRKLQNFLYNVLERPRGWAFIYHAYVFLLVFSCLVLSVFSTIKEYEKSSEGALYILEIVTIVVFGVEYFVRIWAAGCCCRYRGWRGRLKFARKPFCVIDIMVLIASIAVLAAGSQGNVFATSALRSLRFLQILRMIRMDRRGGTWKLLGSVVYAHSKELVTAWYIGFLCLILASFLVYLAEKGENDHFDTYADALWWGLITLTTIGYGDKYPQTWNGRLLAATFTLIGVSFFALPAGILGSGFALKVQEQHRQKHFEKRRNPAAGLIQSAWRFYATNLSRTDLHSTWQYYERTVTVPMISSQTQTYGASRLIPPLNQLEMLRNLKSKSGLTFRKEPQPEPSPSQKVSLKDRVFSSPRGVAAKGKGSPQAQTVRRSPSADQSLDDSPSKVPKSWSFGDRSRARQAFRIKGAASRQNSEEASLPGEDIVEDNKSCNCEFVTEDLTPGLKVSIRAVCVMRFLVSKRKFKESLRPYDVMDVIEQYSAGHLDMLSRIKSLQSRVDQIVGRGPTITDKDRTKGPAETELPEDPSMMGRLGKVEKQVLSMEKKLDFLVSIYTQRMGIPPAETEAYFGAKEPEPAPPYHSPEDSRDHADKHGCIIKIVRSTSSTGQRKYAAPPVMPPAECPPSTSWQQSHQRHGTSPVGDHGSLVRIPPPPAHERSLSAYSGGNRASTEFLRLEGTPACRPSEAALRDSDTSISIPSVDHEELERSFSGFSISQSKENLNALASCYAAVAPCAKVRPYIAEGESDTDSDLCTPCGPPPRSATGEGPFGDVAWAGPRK", "experiment": "KCNQ2 potentiation in CHO cells – cell-based, FluxOR thallium flux, counter-screen for hERG block protector project, confirmation (AID 1942);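 for activity change, less the hit threshold: normalized value minus buffer-control mean plus three SD of buffer wells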", "conditions": "FluxOR thallium flux fluorescence, at 10 µM, active compounds read high", "values": [{"smiles": "C=CCN1C(=O)/C(=C/c2ccc(Br)s2)C(=O)NC1=S", "activity change": "-20.2%"}, {"smiles": "CC/C(=C\\C=C\\[C@@H]1C=C[C@@H]2CCC[C@H]2[C@@H]1C(=O)c1ccc[nH]1)[C@@H]1O[C@@H]([C@@H](C)C(=O)O)CC[C@@H]1C", "activity change, less the hit threshold": "166% (active)"}, {"smiles": "O=C1NC(=O)N(CCNc2ncc(C(F)(F)F)cc2Cl)C(=O)C1Cc1ccc(Cl)cc1", "note": "(stereo not given)", "activity change": "-25.6%"}, {"smiles": "CN(C)C(=O)O/N=C(\\N)COc1ccc(C(C)(C)C)cc1", "activity change, less the hit threshold": "-13%"}, {"smiles": "O=C(O)CCC(=O)NCCC1=c2ccccc2=N/C1=C\\c1c(O)n(Cc2ccc(F)cc2)c(=S)[nH]c1=O", "activity change": "-17.9%"}, {"smiles": "COc1ccc(-c2nc(CSCC(=O)N3CCC4(CC3)OCCO4)c(C)o2)cc1OC", "activity change": "-18.2%"}, {"smiles": "O=C1NC(=O)N(c2ccccc2)C(=O)/C1=C/c1ccc(Sc2ccccc2)o1", "activity change": "-16.9%"}, {"smiles": "O=C(COc1ccc(Br)cc1)N1CCN(Cc2ccc3c(c2)OCO3)CC1", "activity change, less the hit threshold": "-18.6%"}, {"smiles": "O=C1NC(=O)C(=Cc2ccc(-c3cc(Cl)ccc3[N+](=O)[O-])o2)C(=O)N1", "activity change": "-15.8%"}, {"smiles": "O=C1NC(=S)N(c2ccc(F)cc2)C(=O)/C1=C/c1ccco1", "activity change": "0.7% (active)"}, {"smiles": "Cc1ccccc1N1C(=O)/C(=C/c2ccco2)C(=O)NC1=S", "activity change": "-6.4%"}, {"smiles": "COc1ccc(CN2CCCC(C(=O)c3sccc3C)C2)cc1O", "note": "(stereo not given)", "activity change, less the hit threshold": "-26.3%"}, {"smiles": "CCOC(=O)c1c(NS(=O)(=O)c2ccccc2)n(CCCOC)c2nc3ccccc3nc12", "activity change, less the hit threshold": "-27.8%"}, {"smiles": "COc1cccc(OC)c1C(=O)Nc1nc(N)n(-c2ccccc2)n1", "activity change, less the hit threshold": "-9.7%"}, {"smiles": "COc1ccc2c(c1)/C(=C/c1cnc[nH]1)C(=O)N2", "activity change, less the hit threshold": "0.2% (active)"}, {"smiles": "N#CCCn1cc(C(=O)Nc2ccccc2Cl)c(-c2ccc(F)cc2)n1", "activity change, less the hit threshold": "-16.8%"}, {"smiles": "O=c1c2ccccc2[nH]c(=S)n1-c1ccc2c(c1)OCCO2", "activity change, less the hit threshold": "-18.7%"}, {"smiles": "O=C(Cn1ncc2c3ccccc3n(Cc3ccccc3F)c2c1=O)N1CCC2(CC1)OCCO2", "activity change": "37% (active)"}, {"smiles": "O=c1[nH]c(=S)[nH]c(O)c1/C=C1/C=c2ccccc2=N1", "activity change": "-27.3%"}, {"smiles": "COc1ccc(OC)c(N2C(=O)/C(=C/c3ccco3)C(=O)NC2=S)c1", "activity change": "-13.8%"}]}]}
